Results with a measured potency or affinity are listed apart.
These compounds were tested on Staphylococcus aureus. Conditions: Concentration 32 ug.mL-1;; ASSAY_TEST Inhibition of Bacterial Growth; detection method Absorption (OD600); MEDIA CAMHB; plate type 384well; NBS; CORNING #3640; time 18 hr.

For Cc1ccc(-c2ccc3nnc(CCC(=O)NCc4cccc(Br)c4)n3n2)cc1C, which Inhibition is on record?
The Inhibition was 4.83%.

For Cc1ccc(-c2cc3c4nn(CC(=O)Nc5ccc6c(c5)OCO6)c(=O)n4ccn3n2)cc1, which Inhibition is on record?
The Inhibition was 12.49%.

With Cc1ccc(-c2ccc3nn(Cc4ccc(F)cc4Cl)c(=O)n3n2)cc1C as the compound, how does the Inhibition read?
The Inhibition was 8.63%.

Which Inhibition does the source give for Cc1ccc(NC(=O)Cn2nc3ccc(SC4CCCCC4)nn3c2=O)cc1 here?
The Inhibition was -13.21%.

CCCn1c(=O)c2sccc2n2c(=O)n(Cc3ccc(Cl)cc3)nc12 was tested. Which Inhibition did it give?
The Inhibition was 1.51%.

With COc1ccc(-c2cc3c4nnc(CCC(=O)NCc5ccc6c(c5)OCO6)n4ccn3n2)cc1 as the compound, how does the Inhibition read?
Its Inhibition is -1.19%.

With CCOC(=O)c1ccc(NC(=O)Cn2nc3ccc(Sc4cccc(F)c4)nn3c2=O)cc1 as the compound, how does the Inhibition read?
Its Inhibition is 9.91%.

Which Inhibition does the source give for Cc1ccc(NC(=O)Cn2nc3c(N4CC(C)CC(C)C4)nccn3c2=O)c(F)c1 (centres undefined) here?
The Inhibition was 10.72%.

Which Inhibition does the source give for COc1ccccc1Cn1c(=O)c2sccc2n2c(=O)n(CC(=O)c3ccc(C)cc3C)nc12 here?
Its Inhibition is -4.72%.

How did the Inhibition turn out when COc1cccc(CNC(=O)CSc2nnc3c(=O)n(-c4cccc(OC)c4)ccn23)c1 was run?
The Inhibition was 1.1%.

Cc1cc2nn(CC(=O)N3CCCc4ccccc43)c(=O)n2c(Nc2ccc(F)cc2)n1 was tested. Which Inhibition did it give?
The Inhibition was 6.5%.

Cc1cc2nn(CC(=O)Nc3ccccc3C)c(=O)n2c(Nc2ccc(F)c(C)c2)n1 was tested. Which Inhibition did it give?
Its Inhibition is 4.45%.

COc1ccc(-c2cc3c4nnc(SCC(=O)NCc5ccccc5Cl)n4ccn3n2)cc1 was tested. Which Inhibition did it give?
The Inhibition was -4.22%.

With COc1cccc(CN(c2ccc(Cl)cc2)S(=O)(=O)c2ccc3nncn3c2)c1 as the compound, how does the Inhibition read?
Its Inhibition is -6.52%.

With Cc1ccc(-c2ccc3nn(Cc4nc(-c5ccc(OC(F)(F)F)cc5)no4)c(=O)n3n2)cc1 as the compound, how does the Inhibition read?
The Inhibition was 8.38%.

Which Inhibition does the source give for CCc1cccc(C)c1NC(=O)CSc1nnc2ccc(C(=O)Nc3cccc(F)c3)cn12 here?
The Inhibition was 1.86%.

With COC(=O)c1ccc(CN(c2cccc(F)c2)S(=O)(=O)c2ccc3nncn3c2)o1 as the compound, how does the Inhibition read?
The Inhibition was 9.42%.

For Cc1cccc(Oc2nccn3c(=O)n(CC(=O)Nc4ccccc4C(F)(F)F)nc23)c1C, which Inhibition is on record?
The Inhibition was 14.33%.

COc1cccc(-n2ccn3c(-c4ccc([N+](=O)[O-])cc4)nnc3c2=O)c1 was tested. Which Inhibition did it give?
Its Inhibition is 5.77%.

For Cc1ccc(S(=O)(=O)Nc2ccc3nnc(-c4ccccc4)n3n2)cc1C, which Inhibition is on record?
Its Inhibition is 8.79%.

CCC(Sc1nnc2c(=O)n(-c3ccccc3)ccn12)C(=O)Nc1ccc(OC)cc1OC (centres undefined) was tested. Which Inhibition did it give?
Its Inhibition is 10.76%.

For CC(C)(C)OC(=O)CN(c1ccc2c(c1)OCCO2)S(=O)(=O)c1ccc2nncn2c1, which Inhibition is on record?
Its Inhibition is 6.06%.

COc1ccccc1NC(=O)Cn1nc2c3cc(-c4ccc(C)c(C)c4)nn3ccn2c1=O was tested. Which Inhibition did it give?
Its Inhibition is 6.99%.

With COc1cc(NC(=O)C(C)Sc2nnc3c(=O)n(-c4ccc(C)c(C)c4)ccn23)cc(OC)c1 (centres undefined) as the compound, how does the Inhibition read?
The Inhibition was -0.67%.

How did the Inhibition turn out when Cc1ccc(NC(=O)Cn2nc3c(N4CCOCC4)nccn3c2=O)cc1F was run?
Its Inhibition is 9.97%.

Cc1ccc(-n2ccn3c(=O)n(Cc4ccccc4)nc3c2=O)cc1C was tested. Which Inhibition did it give?
Its Inhibition is 5.93%.

O=C(Cn1nc2c(SC3CCCCC3)nccn2c1=O)Nc1ccc(F)cc1 was tested. Which Inhibition did it give?
The Inhibition was 2.79%.

Which Inhibition does the source give for Cc1cc(C)c(NC(=O)Cn2nc3n(C)c(=O)c4c(c(-c5ccccc5)cn4C)n3c2=O)c(C)c1 here?
The Inhibition was 6.14%.

How did the Inhibition turn out when Cc1nnc2ccc(S(=O)(=O)N(Cc3ccccc3F)c3cccc(Cl)c3)cn12 was run?
Its Inhibition is 2.13%.

CCc1nnc2c(=O)n(CC(=O)Nc3ccc4c(c3)OCCO4)c3ccccc3n12 was tested. Which Inhibition did it give?
Its Inhibition is 2.09%.

Which Inhibition does the source give for O=C(Cn1nc2nc(Nc3ccc(F)cc3)ccn2c1=O)N1CCCc2ccccc21 here?
The Inhibition was 5.55%.

How did the Inhibition turn out when COc1cc(Cl)c(C)cc1NC(=O)Cn1nc2ccc(SC(C)(C)C)nn2c1=O was run?
The Inhibition was 0.92%.

With O=c1c2sccc2n2c(=O)n(Cc3ccccc3F)nc2n1CCc1ccccc1 as the compound, how does the Inhibition read?
The Inhibition was 9.4%.

How did the Inhibition turn out when CC(C)CCn1c(=O)c2sccc2n2c(=O)n(Cc3c(F)cccc3Cl)nc12 was run?
The Inhibition was 13.63%.

For CCc1nnc2c(SCC(=O)Nc3ccc(Cl)cc3)nc3ccccc3n12, which Inhibition is on record?
Its Inhibition is 15.07%.

With COC(=O)c1cccc(NC(=O)Cn2nc3c(N4CCCCCC4)nccn3c2=O)c1 as the compound, how does the Inhibition read?
The Inhibition was -4.81%.

How did the Inhibition turn out when CCCCOc1ccc(-c2cc3c4nnc(SCC(=O)Nc5ccc(C)c(F)c5)n4ccn3n2)cc1 was run?
The Inhibition was 5.13%.

For O=C(Cn1nc2c(Oc3ccccc3)nccn2c1=O)Nc1ccc(Cl)cc1, which Inhibition is on record?
Its Inhibition is 8.53%.

With COc1ccc(Cl)cc1NC(=O)Cn1nc2ccc(Sc3ccccc3)nn2c1=O as the compound, how does the Inhibition read?
The Inhibition was -3.52%.
